# Data: PubChem BioAssay (NCI)
# Compounds without any hit were thinned out: in the full panel of roughly 83,000, 20% have a hit.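 Single-dose data. Exposure time 48 hours. Values below 10 considered active.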 Values without a mark were called inactive. Activity calls are given as the source filed them.
# Tests used:
# Experiment in all cases: NCI-60 one-dose screen, 48 h (100 = growth as untreated, 0 = no growth, -100 = all killed)
# Settings in all cases: 10 µM unless noted
# DU-145 prostate = test system: DU-145 prostate
# K-562 leukemia = test system: K-562 leukemia
# MALME-3M melanoma = test system: MALME-3M melanoma
# MDA-MB-231 breast = test system: MDA-MB-231 breast
# RXF 393 renal = test system: RXF 393 renal
# SF-268 CNS = test system: SF-268 CNS
# SF-295 CNS = test system: SF-295 CNS
# SF-539 CNS = test system: SF-539 CNS
# UACC-257 melanoma = test system: UACC-257 melanoma
# M14 melanoma = test system: M14 melanoma
# HCT-15 colon = test system: HCT-15 colon
# HT29 colon = test system: HT29 colon
# SNB-75 CNS = test system: SNB-75 CNS
# SNB-19 CNS = test system: SNB-19 CNS
# U251 CNS = test system: U251 CNS
# PC-3 prostate = test system: PC-3 prostate
# SK-MEL-5 melanoma = test system: SK-MEL-5 melanoma
# UACC-62 melanoma = test system: UACC-62 melanoma
# LOX IMVI melanoma = test system: LOX IMVI melanoma
# SK-MEL-28 melanoma = test system: SK-MEL-28 melanoma
Compound,growth (DU-145 prostate),growth (K-562 leukemia),growth (MALME-3M melanoma),growth (MDA-MB-231 breast),growth (RXF 393 renal),growth (SF-268 CNS),growth (SF-295 CNS),growth (SF-539 CNS),growth (UACC-257 melanoma),growth (M14 melanoma),growth (HCT-15 colon),growth (HT29 colon),growth (SNB-75 CNS),growth (SNB-19 CNS),growth (U251 CNS),growth (PC-3 prostate),growth (SK-MEL-5 melanoma),growth (UACC-62 melanoma),growth (LOX IMVI melanoma),growth (SK-MEL-28 melanoma)
O=C1NCCc2c1noc2-c1ccccc1,104%,108%,108%,122%,105%,93.7%,97.8%,94.7%,101%,101%,106%,90.5%,89.7%,105%,98.5%,94.5%,105%,104%,98.7%,111%
COc1ccc2c(c1)sc1nc(-c3ccc(Br)cc3)cn12,115%,90.9%,109%,89.6%,109%,118%,89.2%,105%,101%,103%,110%,108%,112%,115%,99.5%,101%,76.4%,86.2%,99.1%,112%
CCN(CC)CCSc1ncnc2c1cnn2-c1ccc(S(N)(=O)=O)cc1,97%,63.2%,69.1%,93.3%,34.2%,105%,54.5%,94.4%,65.5%,98.6%,89%,85.7%,108%,107%,92.9%,85.7%,79.1%,92.7%,87%,92.8%
COc1ccc(C2=NN(C(C)=O)C(c3c(C)nn(-c4ccccc4)c3N3CCOCC3)C2)cc1 (stereo not given),107%,99%,106%,98.1%,98.7%,95%,93.9%,93.7%,86.3%,94.8%,103%,101%,74.4%,85.8%,89.3%,79.7%,97.6%,87.8%,97.8%,108%
CN(C)c1ncnc2c1ncn2C1CCCCO1 (stereo not given),115%,102%,101%,106%,114%,106%,116%,103%,106%,105%,100%,109%,86.4%,97.1%,108%,91.3%,107%,84.5%,101%,97.6%
O=CNc1ccc2c(c1)Cc1cc([N+](=O)[O-])ccc1-2,0.835% (active),21.3%,11.4%,34.4%,-14.6% (active),42%,16.3%,27.9%,59.3%,-15.7% (active),27%,37.5%,15.6%,36.2%,16.4%,32.3%,18.8%,29.6%,40.8%,57%
COc1cnc2c(c1)C(=O)c1c-2n(CCCn2ccnc2)c(=O)c2cc(F)ccc12,-56.4% (active),-4.93% (active),-52.2% (active),5.66% (active),-55.9% (active),3.73% (active),-5.57% (active),-60.6% (active),-34.7% (active),-39.9% (active),-28.4% (active),-16.2% (active),4.31% (active),16.6%,-27.1% (active),-4.35% (active),-96.2% (active),-55% (active),-68.9% (active),-62.5% (active)
CCOc1cc(/C=C/C(=O)CC(=O)/C=C/c2ccc(OC(=O)CNc3nc4ccc(OC)cc4s3)c(OCC)c2)ccc1OC(=O)CNc1nc2ccc(OC)cc2s1,15.5%,2.04% (active),94.4%,64.5%,-29.9% (active),26%,63.5%,3.65% (active),67.6%,21.1%,43.4%,-50.8% (active),34.1%,49%,15.7%,35.3%,30.1%,55.8%,6.98% (active),39.5%
O=C1CSC(c2ccccc2O)N1c1nnc(Cn2ccnc2)o1 (stereo not given),80.9%,43.5%,101%,61.6%,74.7%,55.7%,20.7%,55.6%,78.7%,59.8%,28.8%,86.2%,74.9%,86.3%,66.6%,64.6%,55.1%,77.4%,56%,74.8%
O=C(CNc1ccc2c(c1)C(=O)c1ccccc1C2=O)Nc1ccc2c(c1)C(=O)c1ccccc1C2=O,-100% (active),-30.2% (active),-81.2% (active),-27.7% (active),-89.4% (active),-94.6% (active),-89.4% (active),-69.3% (active),-90.3% (active),-79.3% (active),-81.5% (active),-54.5% (active),-51.4% (active),-29.9% (active),-91.4% (active),-24.3% (active),-98.1% (active),-93.3% (active),-91.7% (active),-75.1% (active)
O=C(/C=C/c1ccc(C(F)(F)F)cc1)c1ccc(Nc2nc(NCCO)nc(NCCO)n2)cc1,52.9%,11.7%,66.2%,71%,74.2%,54%,44.6%,29.3%,80.8%,65.4%,45.5%,5.46% (active),55.8%,56.7%,-21.2% (active),48.7%,76.5%,79.1%,-44.2% (active),94.9%
Cc1cc2c(cc1C)[n+](Cc1ccc3ccccc3n1)cn2Cc1ccc2ccccc2n1,24.1%,-0.971% (active),-28% (active),-7.81% (active),-6.38% (active),16.8%,5.16% (active),14.8%,-16.6% (active),-13.3% (active),66.2%,-14.5% (active),-1.25% (active),16.4%,7.2% (active),-7.23% (active),-93.1% (active),-38.1% (active),-56.9% (active),10.2%
O=C(Nc1ccccc1OC(=O)c1ccccc1)c1ccccc1,112%,25.2%,93.9%,56.1%,121%,47.3%,109%,95.7%,63.8%,102%,88.5%,51.9%,101%,87.4%,47%,88.5%,97.4%,82.6%,60.1%,118%
Cn1cc(NC(=O)Nc2cc(C(=O)O)n(C)c2)cc1C(=O)O,121%,83.1%,89.1%,98.3%,9.73% (active),122%,99.4%,103%,106%,108%,113%,107%,103%,118%,100%,-76.4% (active),93.6%,90%,98.1%,121%
